Results from the supplement of paper PMC7411054.
Structures can show the parent of a compound that is named as a salt.

These molecules were tested on A549-TP53BP1-CLTA (assay: phenotypically active (imaging signature differs from DMSO and reproducible) at any of 0.3-9 uM (binary (1 = active, 0 = inactive)); higher = active). Settings: treatment time: 24 h.
Outline: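 Cells from fifteen gene-edited reporter lines (A549, HepG2 and WPMY1) were treated for 24 h at 0.3, 1, 3 or 9 µM and imaged live, four wells per condition. Features were normalised per well to solvent control wells. A condition deviated if ≥3 of 4 wells passed the 95th percentile of control Euclidean distances and was reproducible if its median replicate Pearson correlation beat the 95th percentile of non-replicates; phenotypic activity needed both.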

SMILES | phenotypically active
CC[C@H]1CN2CC[C@H]1C[C@@H]2[C@@H](O)c1ccnc2ccc(OC)cc12 [Hydroquinidine HCl] | 0 (inactive)
COc1cc2c(c(OC)c1OC)-c1ccc(O)c(=O)cc1[C@@H](N)CC2 [Trimethylcolchicinic acid] | 1 (active)
C[C@@]1(CO)[C@H](O)CC[C@@]2(C)[C@H]1CC[C@H]1C[C@@H]3C[C@@]12CC[C@]3(O)CO [Aphidicolin] | 1 (active)
COC(=O)[C@@]1(O)C[C@H]2O[C@]1(C)n1c3ccccc3c3c4c(c5c6ccccc6n2c5c31)C(=O)NC4 | 1 (active)
COc1ccc(N(C(=O)Oc2c(C)cccc2C)c2ccnc(Nc3ccc(N4CCN(C)CC4)cc3)n2)c(OC)c1 | 1 (active)
COc1ccc2c(c[n+](C)c3c4cc5c(cc4ccc23)OCO5)c1OC [Chelerythrine chloride] | 1 (active)
CC[C@@H]1C=CC=CC[C@H](C)[C@@H](O)[C@](C)(O)C(=O)[C@H](C)[C@@H](O)[C@H](C)C(=O)[C@H](C)[C@@H](O)[C@H](C)C=CC(=O)O[C@H]2[C@@H](C)[C@@H](CC1)O[C@@]1(CC[C@@H](C)[C@@H](C[C@H](C)O)O1)[C@@H]2C [Oligomycin A] | 1 (active)
CC(C)[C@@]1(NC(=O)[C@@H]2C[C@@H]3c4cccc5[nH]cc(c45)C[C@H]3N(C)C2)O[C@@]2(O)[C@@H]3CCCN3C(=O)[C@H](Cc3ccccc3)N2C1=O [Dihydroergocristine mesylate] | 1 (active)
O=c1[nH]c2ccccc2n1C1CCN(CCCC(c2ccc(F)cc2)c2ccc(F)cc2)CC1 [pimozide] | 0 (inactive)
C[C@]12CC[C@H]3[C@@H](CC[C@]4(O)C[C@@H](O)CC[C@]34C=O)[C@@]1(O)CC[C@@H]2C1=CC(=O)OC1 [Strophanthidin] | 1 (active)
CN1CCC2=C[C@H](O)[C@H]3OC(=O)c4cc5c(cc4[C@H]3[C@@H]21)OCO5 [Hippeastrine hydrobromide] | 0 (inactive)
C=C1[C@@H](O)C2C=CC[C@H](C)C(=O)[C@](C)(O)C=C[C@@H](OC(C)=O)[C@]23C(=O)N[C@H](Cc2ccccc2)[C@@H]3[C@@H]1C (stereo partly drawn) [Cytochalasin D] | 1 (active)
COc1ccc(C[C@H]2NC[C@H](O)[C@H]2OC(C)=O)cc1 [Anisomycin] | 1 (active)
C[C@@H]1CC[C@H]2[C@@H](C)C(=O)O[C@@H]3O[C@@]4(C)CC[C@@H]1[C@]32OO4 [Artemisinin] | 1 (active)
O=C1NC(=O)c2c1c1c3ccccc3n3c1c1c2c2ccccc2n1C1CCC3O1 | 0 (inactive)
Cc1sc2c(c1C)C(c1ccc(Cl)cc1)=N[C@@H](CC(=O)OC(C)(C)C)c1nnc(C)n1-2 | 1 (active)
CN1C[C@H](C(=O)N[C@]2(C)O[C@@]3(O)[C@@H]4CCCN4C(=O)[C@H](Cc4ccccc4)N3C2=O)C[C@@H]2c3cccc4[nH]cc(c34)C[C@H]21.CN1C[C@H](C(=O)N[C@]2(C)O[C@@]3(O)[C@@H]4CCCN4C(=O)[C@H](Cc4ccccc4)N3C2=O)C[C@@H]2c3cccc4[nH]cc(c34)C[C@H]21 [dihydroergotamine] | 1 (active)
C[C@@]12C(=O)OC(=O)[C@]1(C)[C@H]1CC[C@@H]2O1 [Cantharidin] | 1 (active)
COc1cc2c(c(OC)c1OC)-c1ccc(OC)c(=O)cc1[C@@H](NC(C)=O)CC2 [colchicine] | 1 (active)
CC(C)(O)[C@H]1O[C@H]2CC[C@@]3(C)[C@@](O)(CC[C@H]4Cc5c([nH]c6ccccc56)[C@@]43C)C2=CC1=O [paxilline] | 0 (inactive)
N#CC(C#N)=NNc1cccc(Cl)c1 | 1 (active)
Cc1c(C(=O)Nc2cccc(C(F)(F)F)c2)cc(-c2ccccc2)n1CCCN1CCOCC1 | 0 (inactive)
CCN1CCN(C(=O)Cc2ccc(Nc3ncc(F)c(Nc4ccc(C(=O)Nc5ccccc5Cl)cc4)n3)cc2)CC1 | 1 (active)
CC(C)(C)c1cc(C=C(C#N)C#N)cc(Br)c1O | 0 (inactive)
O=C(NCCN1CCC2(CC1)C(=O)NCN2c1cccc(F)c1)c1ccc(F)c(F)c1 [ML 298 hydrochloride] | 1 (active)
CC(C)(N)Cc1ccccc1 [phentermine] | 1 (active)
CCn1cnc2c(Nc3cccc(Cl)c3)nc(N[C@H]3CCCC[C@H]3N)nc21 | 1 (active)
O=C(Nc1ccncc1)C(=O)c1cn(Cc2ccc(Cl)cc2)c2ccccc12 [Indibulin] | 1 (active)
